High-throughput results deposited in PubChem by National Center for Advancing Translational Sciences (NCATS).
ELG1 genotoxic = qHTS screen for small molecules that induce genotoxicity in human embryonic kidney (HEK293T) cells expressing luciferase-tagged ELG1; HEK293T ELG1-luciferase reporter, luminescence, 16 h; Potency, µM (series often up to 46 µM), without a hit: top-dose activity change, positive = activation, actives largely listed as activators; hit rate 1.3% among 330,000; AID 504466, 2011; note: % of control where 0% means no effect; nearly all actives have a fitted effect of over 60% in size
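Genotoxicity was scored as increased ELG1-luciferase reporter signal, measured by ONE-Glo luminescence (30 min, room temperature). Compound or vehicle exposure of the HEK293T reporter cells lasted 16 hr at 37°C.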
FLuc modulator = qHTS profiling assay for firefly luciferase inhibitor/activator using purifed enzyme and Km concentrations of substrates (counterscreen for miR-21 project); Luciferin 4-monooxygenase (Photinus pyralis), P08659; purified FLuc, Km substrates, luminescence inhibition; Potency, µM (titrated, usually from 57.5 µM), for inactives: at the highest dose activity change, negative = inhibition, actives largely listed as inhibitors; hit rate 6.9% among 360,000; AID 588342, 2011;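 note: plate controls were vehicle for no effect and reference inhibitor for full effect; nearly all actives have a fitted effect of over 55% in size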
Target sequence (P08659 whole entry, looked up): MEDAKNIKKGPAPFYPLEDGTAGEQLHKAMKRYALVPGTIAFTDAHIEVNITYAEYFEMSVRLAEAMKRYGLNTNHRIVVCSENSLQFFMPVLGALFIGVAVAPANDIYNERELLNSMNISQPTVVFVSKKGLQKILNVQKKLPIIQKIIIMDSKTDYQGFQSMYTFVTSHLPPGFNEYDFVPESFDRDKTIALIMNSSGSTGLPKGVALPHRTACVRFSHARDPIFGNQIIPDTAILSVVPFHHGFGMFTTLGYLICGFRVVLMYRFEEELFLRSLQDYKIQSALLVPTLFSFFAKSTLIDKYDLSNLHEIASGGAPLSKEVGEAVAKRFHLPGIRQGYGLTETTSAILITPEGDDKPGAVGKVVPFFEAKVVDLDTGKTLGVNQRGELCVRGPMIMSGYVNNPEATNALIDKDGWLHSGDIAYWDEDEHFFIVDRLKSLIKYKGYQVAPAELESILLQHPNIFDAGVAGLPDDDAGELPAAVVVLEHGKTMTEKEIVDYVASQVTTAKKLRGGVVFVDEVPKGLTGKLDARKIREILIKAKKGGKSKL
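Biochemical qHTS of compounds, final roughly 60 µM downward over six points, against 10 nM purified firefly luciferase using Km concentrations of substrates (10 uM D-luciferin, 10 uM ATP) in Tris acetate pH 7.5 buffer; luminescence output.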
SMN2 splice enh = qHTS Assay for Enhancers of SMN2 Splice Variant Expression. HEK293 SMN2-luciferase splicing reporter, luminescence, 30-36 h. hit rate 2.8% among 210,000. Potency, µM (top dose mostly 46.1 µM), for inactives: at the top dose activity change, positive = activation, actives largely listed as activators; note: % of control where 0% means no effect; nearly all actives have a fitted effect of over 55% in size
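HEK293 cells carry an SMN2 minigene-luciferase reporter in which exon 7 inclusion puts luciferase in frame. Cells were seeded at 2000 cells/well, attached for 10-12 hours, then exposed to compounds for 30-36 hours at 37C before ONE-Glo luminescence.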
NPC1 prom act = qHTS Assay for NPC1 Promoter Activators | hit rate 2.4% among 320,000 | AID 485313, 2010 | Huh7 NPC1 promoter luciferase reporter, 24 h | Potency, µM (top dose mostly 9.22 µM), for inactives: at the highest dose activation, most hits filed as activators; note: % of control where 0% means no effect; nearly all actives have a fitted effect of over 60% in size
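Cells: Huh7 expressing luciferase under the NPC1 promoter, 1500/well. Seeded 2 h, compound added, incubated 24 h at 37 °C. Luciferase reagent, 10 min ambient, then luminescence.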
Luc counter = Counterscreen for Luciferase (Kinase-Glo TM) Inhibition | Kinase-Glo luciferase, ATP luminescence, 8 min | Potency, µM (doses to about 38.3 µM), inactives show top-dose activity change, negative = inhibition, actives largely listed as inhibitors | hit rate 0.28% among 200,000; note: % is set by controls: 0 for no effect and ±100 for the full control effect; nearly all actives have a fitted effect of over 60% in size
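Luminescence was the read-out, taken after 8-minute incubation at ambient temperature. Luciferase turned over luciferin with 10 uM ATP in imidazole pH 7.2 buffer containing KCl, MgCl2, Tween 20 and BSA.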
Rab9 prom act = qHTS Assay for Rab9 Promoter Activators; hit rate 2.8% among 320,000; Potency, µM (highest dose often 9.22 µM), without a hit: at the top dose activation, negative = inhibition, usual class: activators; Huh7 Rab9 promoter-luciferase reporter, luminescence, 24 h; note: % of control where 0% means no effect; nearly all actives have a fitted effect of over 60% in size
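Huh7 cells stably carrying Rab9 promoter–luciferase reporter, plated 1500 cells/well, compound added after 2 h and incubated 24 h at 37 °C; luciferase luminescence then read after 10 min with detection reagent.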
The depositor's hits bear a star; u = inconclusive; x = no result shown; ! = not confirmed by another sample; [ ] = another dose, or the depositor's remark. Most compounds without a hit are left out; they make up all but 7.3% or so of the library. Calls come from the whole dose curve; as a rule, active = well fitted curve in the direction sought with a large enough effect; inconclusive = small, poorly fitted or top-dose-only effect, or another doubt; inactive = no such curve, though single readings can be large; an effect the other way counts as inactive or inconclusive. Potency is the fitted concentration of half-maximal effect.

SMILES | ELG1 genotoxic | FLuc modulator | SMN2 splice enh | NPC1 prom act | Luc counter | Rab9 prom act
Cc1ccc(SCCC(=O)N2CCC(C(N)=O)CC2)cc1 | u | -8% | x | 14% | x | 11%
CN(C)c1ccc(C(CNS(=O)(=O)c2ccc(Br)cc2)N2CCOCC2)cc1 (configuration not stated) | x | -6% | x | x | x | x
O=Cc1cccn1-c1ccccc1 | 1% | -2% | x | -3% | x | -2%
CN[C@H](CC(C)C)C(=O)N[C@H]1C(=O)N[C@@H](CC(N)=O)C(=O)N[C@H]2C(=O)N[C@H]3C(=O)N[C@H](C(=O)N[C@H](C(=O)O)c4cc(O)cc(O)c4-c4cc3ccc4O)[C@H](O)c3ccc(c(Cl)c3)Oc3cc2cc(c3O[C@@H]2O[C@H](CO)[C@@H](O)[C@H](O)[C@H]2O[C@H]2C[C@](C)(N)[C@H](O)[C@H](C)O2)Oc2ccc(cc2Cl)[C@H]1O | x | x | 9% | x | -6% | x
COc1cccc(C(=O)NCCCNC(=O)c2ccccn2)c1 | -4% | -2% | x | 0% | x | -4%
Nc1ccccc1C(=O)N1CCc2ccccc21 | 11% | 19µM* | x | u | x | u
COc1ccc(-c2cc(C(=O)OCC(=O)NC3CC3)c3ccccc3n2)cc1 | 3% | 3.8µM* | x | 14% | x | 23%
COc1ccccc1CN1CC(C(=O)N2CCCCO2)CCC1=O (configuration not stated) | u | u | x | 26% | x | u
O=C(Oc1ccc2cc(Br)ccc2c1)c1cccnc1 | -2% | u | -4% | -1% | -4% | 8%
Cc1ccc(C)c(Cn2c(=O)n(CCCCCC(=O)NCc3ccc4c(c3)OCO4)c(=O)c3sccc32)c1 | x | -16% | 7% | x | x | x
Cc1ccc(CNC(=O)COc2cc(O)c3c(c2)OC(C)(C)CC3=O)cc1 | 0% | -17% | x | -4% | x | 0%
CCOc1ccc(OCC)c(-c2c(=O)n(OCc3ccc(C(C)(C)C)cc3)c3ccccc3[n+]2[O-])c1 | -6% | 8.5µM* | -6% | -5% | -2% | -1%
O=C(CCN1C(=O)c2ccccc2S1(=O)=O)Nc1ccc2c(c1)OCCO2 | -4% | u | -10% | 22% | -5% | 10%
Cc1ccccc1C(=O)Nc1ccc2nc(SCC(=O)N3CCc4ccccc43)sc2c1 | x | -16% | x | x | x | x
Cc1ccc(-c2nc(SCCOc3ccccc3C)n3[nH]c(=O)cc3n2)cc1 | x | -2% | x | x | x | x
N#C/C(=C/c1ccc(N2CCCCC2)o1)C(=O)Nc1ccc2ccccc2c1 | 0% | 3.4µM* | -48% | 6% | -4% | 6%
COc1ccc(-n2ncc3c(Nc4cccc(C)c4)ncnc32)cc1 | u | 11µM* | u | 2.8µM* | 0% | 4µM*
CCOC(=O)c1ccc(N/C=C/C(=O)c2ccco2)cc1 | 0.73µM* | 1.3µM* | 14µM* | 1.6µM* | -30% | 1.3µM*
COc1ccc([C@]23Cc4cc(C#N)ccc4C(O2)c2c(cc(C)n(-c4ccccc4)c2=O)O3)cc1 | x | 3%[11.5 µM] | x | 1%[1.84 µM] | x | -6%[1.84 µM]
CC(C)(C)CC(=O)Nc1ccc(-c2cn3cccnc3n2)cc1 | u | 9.5µM* | x | 2.8µM* | x | u
C[Si](C)(C)Cl | x | x | 5% | x | x | x
CCOc1ccc(NC(=O)c2ccc3c(SCC(=O)O)c4c(nc3c2)CCC4)cc1 | x | 24µM* | -65% | x | x | x
CCOc1ccc(/C=N/N(C)c2ccccc2)cc1OC | 4.6µM* | 4.8µM* | 25µM* | u | 6% | 3.2µM*
CS(=O)(=O)c1ccc(-c2cccc(NC(=O)COc3ccc(Cl)cc3)c2)nn1 | 10% | -18% | x | 0% | x | -4%
CCn1c(SCC(=O)OC)nc2cc(S(=O)(=O)N3CCOCC3)ccc21 | 12% | 7% | x | -4% | x | -4%
SMILES | ELG1 genotoxic | FLuc modulator | SMN2 splice enh | NPC1 prom act | Luc counter | Rab9 prom act
CCOC(=O)c1cccc(NC(=O)c2ccc(N(C)C)cc2)c1 | 8% | 1.7µM* | u | 0.4µM* | -5% | 0.28µM*
O=C(O)CSc1nc2sc3c(c2c(=O)n1Cc1ccccc1)CCCCC3 | u | u | x | 24% | x | 22%
CC(=O)c1ccc(NC(=O)Nc2sc3nc4n(c(=O)c3c2C)CCC(C)CC4)cc1 (configuration not stated) | x | 1% | 6% | x | x | x
COc1ccc(-c2cc(C(=O)Oc3cccc(C)c3C)c3ccccc3n2)cc1 | x | u | 7% | x | x | x
CCN(c1ccccc1)S(=O)(=O)c1nnc(NC(=O)C2CCCCC2)s1 | x | 2.7µM* | x | x | x | x
c1ccc(Nc2nnc(-c3cccnc3)s2)cc1 | u | 1.7µM* | x | 1µM* | x | 0.4µM*
O=C(NCc1cccnc1)c1ccc(Cl)cc1[N+](=O)[O-] | 3% | 3% | u | -2% | 0% | -8%
N/C(=N\OC(=O)c1ccccc1Cl)c1cccnc1 | u | 4.3µM* | 16µM* | 3.5µM* | -15% | u
CC(C)N1C(=O)S/C(=C\c2ccc(-c3ccc(Cl)c(C(=O)O)c3)o2)C1=O | 1.2µM* | 3µM* | x | 0.5µM* | x | 0.4µM*
Nc1ccc(-c2nc3ccccc3o2)cc1 | u | 6.7µM* | x | u | x | u
CCc1ccc(OCCCC(=O)NCc2ccccc2)cc1 | 2% | -16% | 9% | -2% | 1% | 0%
Cc1cccc(OCC(=O)Nc2ccccc2C(=O)OCc2cc(=O)n3ccsc3n2)c1 | x | -14% | x | x | x | x
Cc1occc1C(=O)Nc1cccc(C(=O)O)c1 | u | 9.5µM* | u | 2.2µM* | 12% | 2.8µM*
Cc1ccc(S(=O)(=O)Nc2cc3c(cc2NCc2ccccc2)n(C)c(=O)n3C)c(C)c1 | x | u | 10µM* | x | x | x
COc1cc(NC(=O)c2ccc3snnc3c2)cc(OC)c1 | 13% | u | x | u | x | 11%
C/C(=N\Nc1nc(C(C)(C)C)cs1)c1ccccc1 | 3.7µM* | 2.1µM* | x | 1.4µM* | x | 1.1µM*
COc1ccc(C(=O)C(OC(=O)c2ccccc2)c2ccccc2)cc1 (configuration not stated) | u | u | 22% | u | 1% | u
C=CCc1ccc(OC)c(OC)c1 | 3% | 2% | -2% | 2% | x | -5%
O=[N+]([O-])c1ccc(/C=C/c2ccc3ccccc3n2)cc1 | -9% | 0.6µM* | 2.2µM* | u | u | 0.56µM*
O=C(COC(=O)c1ccccc1)NC12CC3CC(CC(C3)C1)C2 | -1% | 6.7µM* | x | -2% | x | 0%
CCN(CC)c1ccc(/C=C2/SC(=O)N(C(C)C)C2=O)o1 | -13% | 21µM* | 21% | 26% | -1% | 24%
COc1ccc2nc(NC(=O)CSc3cn[nH]n3)sc2c1 | u | 6.7µM* | x | u | x | 4µM*
O=C1CNC(=S)N1c1nc2ccccc2s1 | u | 17µM* | x | u | x | u
Cc1ccc(Nc2nc(CSc3nnc(-c4cccnc4)n3-c3ccccc3F)cs2)cc1 | 4% | 2.4µM* | 18% | 9% | -1% | 4%
COC(=O)c1c(SC)nc2ccccc2c1OCc1ccc(C)cc1C | x | 4% | x | x | x | x
